Results as given in publication PMC4336329 (PLoS ONE, 2015).
About 14,000 (4.5%) of roughly 310,000 compounds showed an effect of 50% or more. The effect is printed as a negative number. What follows is part of a selection rich in strong results, with near analogues and random picks from the rest.

These compounds were tested against human ether-à-go-go-related gene (hERG) potassium channel (human, UniProt Q12809) (assay: primary screen, population patch clamp on CHO cells stably expressing hERG; higher = less effect of the substance).
Chain of human ether-à-go-go-related gene (hERG) potassium channel (Q12809 whole entry, looked up): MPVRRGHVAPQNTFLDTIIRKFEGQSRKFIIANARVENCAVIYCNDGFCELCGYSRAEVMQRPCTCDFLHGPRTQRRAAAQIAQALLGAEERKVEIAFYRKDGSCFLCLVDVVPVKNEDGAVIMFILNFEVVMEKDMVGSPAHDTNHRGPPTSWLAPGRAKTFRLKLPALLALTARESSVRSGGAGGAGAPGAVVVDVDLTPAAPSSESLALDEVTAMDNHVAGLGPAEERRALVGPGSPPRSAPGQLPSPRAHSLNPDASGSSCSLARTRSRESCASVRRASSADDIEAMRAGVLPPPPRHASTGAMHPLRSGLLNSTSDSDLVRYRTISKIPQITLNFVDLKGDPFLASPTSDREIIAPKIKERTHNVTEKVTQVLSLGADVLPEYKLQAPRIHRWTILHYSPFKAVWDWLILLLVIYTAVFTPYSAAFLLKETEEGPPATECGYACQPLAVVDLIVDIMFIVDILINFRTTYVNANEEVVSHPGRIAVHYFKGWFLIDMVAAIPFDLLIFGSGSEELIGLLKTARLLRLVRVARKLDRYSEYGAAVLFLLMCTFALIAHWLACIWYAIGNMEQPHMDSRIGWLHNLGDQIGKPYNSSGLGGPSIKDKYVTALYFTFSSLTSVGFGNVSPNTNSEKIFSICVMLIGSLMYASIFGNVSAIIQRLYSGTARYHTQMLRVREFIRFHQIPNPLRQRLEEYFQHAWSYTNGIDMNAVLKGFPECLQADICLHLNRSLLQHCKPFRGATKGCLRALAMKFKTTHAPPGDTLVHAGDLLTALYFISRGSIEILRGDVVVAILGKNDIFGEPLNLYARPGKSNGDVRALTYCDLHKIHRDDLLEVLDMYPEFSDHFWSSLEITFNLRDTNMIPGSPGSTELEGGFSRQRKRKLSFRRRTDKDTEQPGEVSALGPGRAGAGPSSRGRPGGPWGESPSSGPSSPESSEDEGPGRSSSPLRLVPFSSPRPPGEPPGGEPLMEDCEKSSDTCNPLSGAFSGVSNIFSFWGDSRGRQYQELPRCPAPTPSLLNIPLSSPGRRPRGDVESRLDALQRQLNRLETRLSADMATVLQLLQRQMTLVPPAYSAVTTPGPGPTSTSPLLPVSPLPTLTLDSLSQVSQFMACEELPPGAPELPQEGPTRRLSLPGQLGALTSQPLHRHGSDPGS
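Also: peak tail current of the secondary pulse compared with the same well before compound.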

Compared with `CCOC(=O)c1[nH]nc(-c2c(O)cc(C)cc2O)c1-c1csc(C)n1`, `CCOC(=O)C1=C(c2ccccc2)N=C2SCC(=O)N2C1c1ccc(OCC)c(OCC)c1` (stereo not shown) is lower in “hERG current change (%, negative = inhibition) at 10uM” value: 11.3% for the first, 6.45% for the second.

First: Cc1cc(C)c2c(c1)c(C)cc1nnc(SCC(=O)NCc3ccco3)n12
Second: Cc1ccc(/C=N/NC(=O)CSc2nnc(-c3ccc(Cl)cc3)n2-c2ccccc2)o1
The “hERG current change (%, negative = inhibition) at 10uM” value of the first is higher: -8.05% for the first, -39.5% for the second.

First: COCCn1c(SCC(=O)NC2CCCCC2)nc2c(c1=O)SCC2
Second: O=C(/C=C/c1ccc(Br)cc1)NC1CCCCCC1
The “hERG current change (%, negative = inhibition) at 10uM” value of the first is lower: -11.2% for the first, -4.17% for the second.

Going from `Cc1ccc(C)c(S(=O)(=O)N2CCCOC2CNC(=O)C(=O)NCCCN2CCOCC2)c1` (stereo not shown) to `Cc1ccc(C(=O)CC2(O)C(=O)N(CN3CCOCC3)c3ccccc32)cc1` (stereo not shown), the “hERG current change (%, negative = inhibition) at 10uM” value falls from 0.752% to -2.38%.

Compared with `CCN(CC)c1cc(Oc2ccccc2)ncn1`, `COc1cccc(C(=O)CSc2nnnn2C)c1` is higher in “hERG current change (%, negative = inhibition) at 10uM” value: -9.54% for the first, 4.88% for the second.

First: CCOC(=O)N1CCN(C(=O)CSc2nc(-c3cccc(C)c3)ns2)CC1
Second: CC(=O)N1CCN(C(=O)c2cc3ccccc3o2)CC1
The “hERG current change (%, negative = inhibition) at 10uM” value of the first is lower: -38.8% for the first, 20.1% for the second.

First: O=C1N(Cc2ccccc2F)c2ccccc2C12OCCCO2
Second: O=C(CC1(O)C(=O)N(CN2CCOCC2)c2ccccc21)c1ccccc1 (stereo not shown)
The “hERG current change (%, negative = inhibition) at 10uM” value of the first is higher: 10.9% for the first, -70.4% for the second.

Going from `O=C(OC(C(=O)c1c[nH]c2ccccc12)c1ccccc1)c1cnccn1` (stereo not shown) to `O=C(COC(=O)c1ccccc1C(=O)N1CCN(c2ccc(F)cc2)CC1)NCc1ccccc1`, the “hERG current change (%, negative = inhibition) at 10uM” value falls from 1.77% to -73.6%.

Going from `O=C(O)/C(=C/c1cccnc1)NC(=O)c1ccccc1` to `O=C(Nc1sc2c(c1C(=O)O)CCCCC2)c1ccccc1`, the “hERG current change (%, negative = inhibition) at 10uM” value rises from 20.3% to 67.4%.

First: CCc1ccc(C(=O)CC2(O)C(=O)N(CN3CCOCC3)c3ccccc32)cc1 (stereo not shown)
Second: Cc1onc(-c2ccccc2)c1C(=O)Nc1ccc(S(=O)(=O)N2CCOCC2)cc1
The “hERG current change (%, negative = inhibition) at 10uM” value of the first is higher: 7.69% for the first, -29.6% for the second.

Going from `CC(C)=CCC(C)(C)C1OCCN1C(=O)c1ccccc1` (stereo not shown) to `Cc1cccc(CSc2nnc([C@@H]3CCCN3C(=O)OC(C)(C)C)o2)c1`, the “hERG current change (%, negative = inhibition) at 10uM” value rises from -18.7% to 4.85%.

First: Br.COc1ccc(-c2nc3n(c2C)CCC3)cc1
Second: COc1ccc(CCNC(=O)C2CCN(S(=O)(=O)c3ccc(C)cc3)CC2)cc1
The “hERG current change (%, negative = inhibition) at 10uM” value of the first is lower: -6.52% for the first, 0.741% for the second.

Going from `CCN(CC(=O)Nc1c(F)cccc1F)C(=O)c1cc([N+](=O)[O-])ccc1N1CCCCC1` to `O=C(NCc1ccccc1F)C1CC(=O)N(c2ccc3c(c2)OCCO3)C1` (stereo not shown), the “hERG current change (%, negative = inhibition) at 10uM” value rises from -10.6% to -2.83%.

Compared with `CC(=O)OCc1nc2ccccc2s1`, `Cc1noc(C)c1COc1ccccc1C(=O)NC1CCC(C)CC1` (stereo not shown) is lower in “hERG current change (%, negative = inhibition) at 10uM” value: 12% for the first, 0.497% for the second.

Compared with `O=C(CCCCCNC(=S)Nc1ccc(Cl)cc1)C[N+](=O)[O-]`, `CSCC[C@H](NC(=O)Nc1cccc(C(F)(F)F)c1)C(=O)O` is lower in “hERG current change (%, negative = inhibition) at 10uM” value: 12.9% for the first, -0.0702% for the second.

Going from `COc1ccc(-c2[nH]ncc2CN(C)CCN2CCOCC2)cc1F` to `O=C(Nc1ccc2c(c1)OCCO2)N1CCN(c2ccc(F)cc2)CC1`, the “hERG current change (%, negative = inhibition) at 10uM” value falls from 16.6% to -5.49%.

First: COc1ccc(C(=O)/C=C/c2cc(OC)c(O)c(OC)c2)c(F)c1
Second: COc1ccc(C(=O)/C=C/c2ccc(OC)c(O)c2)c(F)c1
The “hERG current change (%, negative = inhibition) at 10uM” value of the first is lower: -52.3% for the first, -13.5% for the second.

Compared with `COc1ccc2cc(C(=O)/C=C/c3cc(OC)c(O)c(OC)c3)ccc2c1`, `COc1cc(/C=C/C(=O)c2ccc(Cl)s2)cc(OC)c1O` is lower in “hERG current change (%, negative = inhibition) at 10uM” value: 8.79% for the first, -74.4% for the second.

First: COc1ccc(/C=C/C(=O)c2ccc(Cl)s2)cc1O
Second: COc1cc(/C=C/C(=O)O)cc(OC)c1O
The “hERG current change (%, negative = inhibition) at 10uM” value of the first is lower: 1.69% for the first, 2.08% for the second.

Compared with `COc1ccc(/C=N/NC(=O)c2cccc(OC(F)(F)C(F)F)c2)c(OC)c1OC`, `COc1cc(C(=O)OCC(=O)NCc2ccc(F)cc2)ccc1OCC(C)C` is higher in “hERG current change (%, negative = inhibition) at 10uM” value: -3.77% for the first, 21.1% for the second.

Going from `O=C1COc2ccc(NC(=O)c3ccccc3C(=O)O)cc2N1` to `CSc1ccccc1N1CCN(C(=O)Nc2ccc3c(c2)NC(=O)CO3)CC1`, the “hERG current change (%, negative = inhibition) at 10uM” value falls from 21.6% to -56.3%.

First: O=C(Nc1ccc2c(c1)OCO2)N1CCN(c2ccccc2Cl)CC1
Second: O=C(Nc1ccc2c(c1)OCO2)N1CCN(c2ccc(F)cc2)CC1
The “hERG current change (%, negative = inhibition) at 10uM” value of the first is lower: -32.3% for the first, -28% for the second.

Compared with `COc1cccc(N2CCN(C(=O)Nc3ccc4c(c3)NC(=O)CO4)CC2)c1`, `O=C1COc2ccc(NC(=O)N3CCN(c4ccc(F)cc4)CC3)cc2N1` is lower in “hERG current change (%, negative = inhibition) at 10uM” value: -75.8% for the first, -79.8% for the second.

Compared with `COc1cccc(N2CCN(S(=O)(=O)c3cc4c(cc3Cl)NC(=O)CO4)CC2)c1`, `CCOC(=O)c1ccc(NC(=O)N2CCN(c3cccc(OC)c3)CC2)cc1` is lower in “hERG current change (%, negative = inhibition) at 10uM” value: 12% for the first, -16.5% for the second.

First: Cc1nn(Cc2ccc([N+](=O)[O-])cc2)c(=O)n1N(C)c1ncc(C(F)(F)F)cc1Cl
Second: O=[N+]([O-])c1ccc(Oc2cccc3cccnc23)c(Cl)c1
The “hERG current change (%, negative = inhibition) at 10uM” value of the first is higher: -3.46% for the first, -15.4% for the second.

First: O=C(Nn1c(SCc2cccc([N+](=O)[O-])c2)nc2ccccc2c1=O)c1ccccc1
Second: CCc1ccccc1NC(=O)CSc1nc(-c2ccccc2)nn1C(=O)c1cccc([N+](=O)[O-])c1
The “hERG current change (%, negative = inhibition) at 10uM” value of the first is lower: -1.31% for the first, -0.129% for the second.

Compared with `O=C(COC(=O)c1ccccc1C(=O)N1CCN(c2ccccc2)CC1)NCc1ccccc1`, `O=C(COC(=O)c1ccccc1C(=O)N1CCN(c2ccccc2)CC1)Nc1ccccc1` is higher in “hERG current change (%, negative = inhibition) at 10uM” value: -58% for the first, -25.8% for the second.

First: O=C(COC(=O)/C=C/C(=O)N1CCN(c2ccccc2)CC1)NCc1ccc(F)cc1
Second: O=C(COC(=O)c1ccccc1C(=O)N1CCN(c2ccccc2)CC1)Nc1ccc(F)cc1
The “hERG current change (%, negative = inhibition) at 10uM” value of the first is higher: -8.17% for the first, -21.6% for the second.

First: COc1cccc(NC(=O)COC(=O)c2ccccc2C(=O)N2CCN(c3ccccc3)CC2)c1
Second: CN(C(=O)COC(=O)c1ccccc1C(=O)N1CCN(c2ccccc2)CC1)c1ccccc1
The “hERG current change (%, negative = inhibition) at 10uM” value of the first is higher: -11.8% for the first, -17% for the second.

Compared with `O=C(c1ccccc1Oc1ccccc1)N1CCN(c2ccc(F)cc2)CC1`, `CC(C)N(C(=O)COC(=O)c1ccccc1C(=O)N1CCN(c2ccc(F)cc2)CC1)C(C)C` is lower in “hERG current change (%, negative = inhibition) at 10uM” value: -33.9% for the first, -55.9% for the second.

First: O=C1CCC([N+](=O)[O-])C(c2ccc(Br)cc2)N1 (stereo not shown)
Second: O=C(O)[C@H]1CCCN1S(=O)(=O)c1cccc2cccnc12
The “hERG current change (%, negative = inhibition) at 10uM” value of the first is higher: 7.57% for the first, 0.132% for the second.

First: COC(=O)c1ccc(NS(=O)(=O)c2ccc(SC)cc2)cc1
Second: CSc1ncccc1C(=O)Nc1ccc(S(=O)(=O)NC2=NCCCCC2)cc1
The “hERG current change (%, negative = inhibition) at 10uM” value of the first is lower: -2.34% for the first, 7.85% for the second.

First: Cc1nn(Cc2c(Cl)cccc2Cl)c(C)c1N
Second: Cc1ccc(-n2cc(C(=O)c3ccccc3O)cn2)cc1
The “hERG current change (%, negative = inhibition) at 10uM” value of the first is lower: 9.12% for the first, 19.8% for the second.

Going from `O=C(Nc1ccncc1)c1cc2ccccc2cc1O` to `CC(=O)c1ccc(NC(=O)C2CCCN2S(=O)(=O)c2cccc3cccnc23)cc1` (stereo not shown), the “hERG current change (%, negative = inhibition) at 10uM” value rises from 5.89% to 7.11%.

Going from `CCCCNC(=O)[C@H]1C[C@H]1[C@@H](O)[C@H](CO)NC(=O)[C@H](CC(C)C)NC(=O)OC(C)(C)C` to `COC(=O)CCSCC(=O)Nc1cc(C)on1`, the “hERG current change (%, negative = inhibition) at 10uM” value falls from 16.1% to -14.4%.

Going from `CCS(=O)(=O)CCSC(=N)N.Cl` to `Br.CCS(=O)CCSC(=N)N` (stereo not shown), the “hERG current change (%, negative = inhibition) at 10uM” value rises from -53.3% to 19.2%.

First: Br.Cc1ccc(S(=O)(=O)CCSC(=N)N)cc1
Second: NC(=O)c1ccc(Oc2cccc3cccnc23)c([N+](=O)[O-])c1
The “hERG current change (%, negative = inhibition) at 10uM” value of the first is higher: 13.1% for the first, -13.4% for the second.

Compared with `O=C(C1CCCN1S(=O)(=O)c1cccc2cccnc12)N1CCc2ccccc21` (stereo not shown), `O=C(C1CCCN1S(=O)(=O)c1cccc2cccnc12)N1CCc2ccccc2C1` (stereo not shown) is lower in “hERG current change (%, negative = inhibition) at 10uM” value: -31.7% for the first, -57.5% for the second.

First: O=C(Nc1ccc(C(F)(F)F)cc1)C1CCCN1S(=O)(=O)c1cccc2cccnc12 (stereo not shown)
Second: O=C(Nc1cccc(C(F)(F)F)c1)C1CCCN1S(=O)(=O)c1cccc2cccnc12 (stereo not shown)
The “hERG current change (%, negative = inhibition) at 10uM” value of the first is lower: -51.9% for the first, -12.4% for the second.

Going from `O=C(C1CCN(S(=O)(=O)c2cccc3cccnc23)CC1)N1CCn2c1nc1ccccc12` to `O=C(C1CCCN1S(=O)(=O)c1cccc2cccnc12)N1CCn2c1nc1ccccc12` (stereo not shown), the “hERG current change (%, negative = inhibition) at 10uM” value falls from -9.66% to -50.8%.

Compared with `O=C(C1CCCN1S(=O)(=O)c1cccc2cccnc12)N1CCN(c2ccccc2)CC1` (stereo not shown), `O=C(COc1cccc2cccnc12)N/N=C1\SCC(=O)N1Cc1ccccc1` is higher in “hERG current change (%, negative = inhibition) at 10uM” value: -45% for the first, -44.8% for the second.

Compared with `COc1ccc(NC(=O)N2CCN(S(C)(=O)=O)CC2)cc1OC`, `O=c1[nH]c(=O)n(-c2cccc(F)c2)c(O)c1/C=C1\C=Nc2ccccc21` is higher in “hERG current change (%, negative = inhibition) at 10uM” value: -0.713% for the first, 14% for the second.

Going from `O=[N+]([O-])c1ccccc1OCCCOc1cccc2cccnc12` to `N#Cc1ccc(Oc2cccc3cccnc23)c([N+](=O)[O-])c1`, the “hERG current change (%, negative = inhibition) at 10uM” value falls from -15.3% to -79.1%.

First: Cc1ccc2cccc(Oc3ccc([N+](=O)[O-])cc3[N+](=O)[O-])c2n1
Second: O=[N+]([O-])c1ccc(Oc2cccc3cccnc23)c([N+](=O)[O-])c1
The “hERG current change (%, negative = inhibition) at 10uM” value of the first is higher: -7.96% for the first, -52% for the second.
